# Laboratory results published in PubChem BioAssay (NCATS).
# Several values for one entry are separate records, joined by “and”; a condition that tells them apart may be missing. Equal values may be shown once. Inconclusive results are not listed. Activity calls are given as the source filed them. Unless noted, no rule for the calls is given here.
# Experiments:
# [1] = qHTS Assay for Identifying Gametocytocidal Compounds (AID 743244; active = well fitted curve in the direction sought with a large enough effect; an effect the other way counts as inactive or inconclusive;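 also: % is scaled to controls: 0 for no effect and ±100 for the full control effect; actives lower the fluorescent signal which means gametocytes are killed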); conditions: P. falciparum 3D7 stage III-V gametocytes, alamarBlue, 72 h; max response: stronger effect = lower value
# Method in brief: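 In this qHTS viability screen, late-stage 3D7 gametocytes are incubated with compound for 72 h, then with alamarBlue for 24 h; reduced resorufin fluorescence marks killing.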
# [2] = qHTS profiling for inhibitors of Plasmodium falciparum (3D7) proliferation (AID 743322);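 also: infected erythrocytes exposed to compound for 72 h before lysis; 100% = DMSO vehicle wells and 0% = 0.29 µM artemisinin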; conditions: P. falciparum 3D7 proliferation; at 28.7 µM (top of the series) unless noted
# Method in brief: (§1)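 Parasite DNA was quantified by SYBR Green I fluorescence (ex 485, em 535 nm) after overnight lysis in saponin/Triton buffer at room temperature. Cultures at 0.3% parasitemia and 2.5% hematocrit were first exposed to compound for 72 h at 37 C; signals were normalised to artemisinin (0.29 uM) and vehicle wells.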
# [3] = qHTS profiling for inhibitors of Plasmodium falciparum (DD2) proliferation (AID 743323); conditions: lower = more inhibition; at 28.7 µM (top of the series) unless noted
# Method in brief: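 P. falciparum Dd2-infected erythrocytes (0.3% parasitemia, 2.5% hematocrit) exposed 72 h at 37 C, 5% CO2. Lysis with SYBR Green, overnight at room temperature, fluorescence 485/535 nm; normalized to 0.29 uM artemisinin and DMSO.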
# [4] = qHTS profiling for inhibitors of Plasmodium falciparum (HB3) proliferation (AID 743324; active = well fitted curve in the direction sought with a large enough effect; an effect the other way counts as inactive or inconclusive;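 also: 100% = DMSO vehicle wells and 0% = artemisinin-treated control wells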); conditions: Plasmodium falciparum HB3 blood-stage proliferation; at 28.7 µM (top of the series) unless noted
# Method in brief: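 SYBR Green fluorescence (485 ex/535 em) of lysed cultures, incubated overnight at room temperature in the dark, quantifies parasite DNA. Infected erythrocytes at 0.3% parasitemia and 2.5% hematocrit were exposed 72 h; values normalized to DMSO and 0.29 uM artemisinin controls.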
# [5] = qHTS profiling of the MIPE4 collection as inhibitors of Plasmodium falciparum (3D7) proliferation (AID 743344);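 also: scaled between DMSO vehicle wells and 0.29 µM artemisinin as full inhibition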; conditions: P. falciparum 3D7 in erythrocytes, SYBR Green DNA fluorescence, 72 h; at 28.5 µM (top of the series) unless noted
# Method in brief: as §1
# [6] = qHTS profiling of the MIPE4 collection as inhibitors of Plasmodium falciparum (DD2) proliferation (AID 743345); conditions: P. falciparum Dd2 in erythrocytes, SYBR Green DNA, 72 h; at 28.5 µM (top of the series) unless noted
# Method in brief: as §1
# [7] = qHTS profiling of the MIPE4 collection as inhibitors of Plasmodium falciparum (DD2) proliferation (Rep 2) (AID 743346); conditions: P. falciparum Dd2 in erythrocytes, SYBR Green DNA, 72 h; at 28.5 µM (top of the series) unless noted
# Method in brief: as §1
# [8] = qHTS profiling of the MIPE4 collection as inhibitors of Plasmodium falciparum (HB3) proliferation (AID 743347);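 also: plate controls were DMSO vehicle wells for no effect and artemisinin wells for full effect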; conditions: P. falciparum HB3 in erythrocytes, SYBR Green DNA, 72 h; at 28.5 µM (top of the series) unless noted
# Method in brief: as §1
# [9] = Cell Proliferation Assay Versus the ED40515 IL2 Dependent ATL cell lines (AID 1053195; calls by dose curve); conditions: ED40515 IL2-dependent ATL cells
# Method in brief: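 CellTiter-Glo luminescence (15 min, RT) measured viability after 48 hours at 37C; cells were ED40515 +IL2, 1000/well, in phenol red-free RPMI with 5% FBS. Controls: DMSO and 9.2 uM bortezomib.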
# [10] = qHTS for Activators of Parkin Expression: LOPAC Validation Assay (NLuc Reporter) (AID 720572; active = well fitted curve in the direction sought with a large enough effect; an effect the other way counts as inactive or inconclusive;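 also: 0% = DMSO and 100% = positive control compound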)
# Method in brief: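 Cells harboring the Parkin-promoter coincidence reporter were treated for 24 h at seven concentrations. NLuc output was measured sequentially after the FLuc channel and scaled between DMSO and positive control values.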
# [11] = qHTS for Activators of Parkin Expression: LOPAC Validation Assay (FLuc Reporter) (AID 720573; active = well fitted curve in the direction sought with a large enough effect; an effect the other way counts as inactive or inconclusive;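 also: 0% = DMSO and 100% = positive control compounds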)
# Method in brief: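 FLuc signal from Parkin-promoter coincidence reporter neuronal cells, normalized to DMSO and positive control (100%). Cells (1,500/well) pre-incubated 24 h, then exposed to LOPAC compounds in 7-point dose response for 24 h at 37 C, 5% CO2.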
# [12] = qHTS assay for small molecule agonists of the antioxidant response element (ARE) signaling pathway measured by Nrf2-dependant transcriptional activity (AID 720636; active = well fitted curve in the direction sought with a large enough effect in the repeat runs; an effect the other way counts as inactive or inconclusive;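 also: HepG2 cells with an ARE-driven luciferase reporter; % of control where 0% means no effect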)
# Method in brief: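 First, ARE-luc HepG2 cells attached for 6 hr at 37 C in 1% dialyzed FBS medium. Next, compound or DMSO was added and incubated 16 hr. Finally, ONE-Glo reagent was added and luminescence measured after 30 min.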
# [13] = qHTS assay for small molecule antagonists of the retinoid-related orphan receptor gamma (ROR-gamma) signaling pathway - cell viability counter screen (AID 720652; active = well fitted curve in the direction sought with a large enough effect in the repeat runs; an effect the other way counts as inactive or inconclusive;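 also: CHO reporter cells with doxycycline-induced ROR-gamma expression; compound exposure lasted 16 hr before ATP read; % is scaled to controls: 0 for no effect and ±100 for the full control effect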)
# Method in brief: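 Steps: seed CHO cells bearing TET-inducible ROR and ROR response element-luciferase; rest 5 hr at 37 C; add compound, then doxycycline; incubate 16 hr; add CellTiter-Glo and read luminescence as ATP-based viability.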
# [14] = qHTS assay for small molecule agonists of the antioxidant response element (ARE) signaling pathway measured by Nrf2-dependant transcriptional activity - cell viability counter screen (AID 720653; active = well fitted curve in the direction sought with a large enough effect in the repeat runs; an effect the other way counts as inactive or inconclusive; also: % is scaled to controls: 0 for no effect and ±100 for the full control effect); conditions: ARE-bla HepG2 viability, CellTiter-Glo ATP luminescence, 16 h; stronger effect = lower value
# Method in brief: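 ARE-bla HepG2 cells (2,000/well) rested 5 hrs at 37C/5% CO2, then exposed to compounds in DMSO for 16 hrs. Viability was read in the same wells as intracellular ATP by luminescence, 30 min at room temperature after reagent addition.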
# [15] = biological target: T1, Hexokinase-4 (Homo sapiens) + Glucokinase regulatory protein (Homo sapiens) (UniProt P35557+Q14397); experiment: qHTS assay for inhibitors of recombinant human GCK-GKRP interaction: Diaphorase-coupled assay (AID 743205; active = well fitted curve in the direction sought with a large enough effect; an effect the other way counts as inactive or inconclusive)
# Method in brief: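 A kinetic fluorescence read (Ex 525/Em 590 nm, every minute for 30 minutes) tracked resorufin from a G6PDH-diaphorase coupled GCK reaction. It contained 10 nM GST-GCK, 10 nM FLAG-GKRP, 5 mM glucose, 0.4 mM ATP in Hepes pH 7.6. Normalized to with/without-enzyme DMSO controls.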
# [16] = biological target: T1, Hexokinase-4 (Homo sapiens) + Glucokinase regulatory protein (Homo sapiens); experiment: qHTS assay for inhibitors of recombinant human GCK-GKRP interaction: ADP-Glo assay (AID 743206; active = well fitted curve in the direction sought with a large enough effect; an effect the other way counts as inactive or inconclusive;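 also: plate controls were DMSO plus enzyme for no effect and no enzyme for full effect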)
# Method in brief: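 Pin-transferred compounds meet a 15 nM GST-GCK/15 nM FLAG-GKRP/2 uM S6P mix (dispense concentrations). ATP is then added to 0.4 mM final with 5 mM glucose, and the reaction runs 60 min at room temperature. ADP is quantified luminescently.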
# [17] = biological target: T1, Hexokinase-4 (Homo sapiens) + Glucokinase regulatory protein (Homo sapiens); experiment: qHTS assay for inhibitors of recombinant human GCK-GKRP interaction: HTRF assay (AID 743207; active = well fitted curve in the direction sought with a large enough effect; an effect the other way counts as inactive or inconclusive;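 also: 0% = DMSO with GCK present and -100% = DMSO wells lacking GCK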)
# Method in brief: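 After 60 min equilibration at room temperature with anti-FLAG XL665 and anti-GST antibodies, FRET ratio (665/615 nm, excitation 320 nm) was read. Proteins: GST-GCK and FLAG-GKRP, each 5 nM, plus 2 uM S6P, pH 7.1 buffer; GCK-free wells define minimum signal.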
# [18] = qHTS assay for cell viability of HEK293 cells (AID 743288; active = well fitted curve in the direction sought with a large enough effect; an effect the other way counts as inactive or inconclusive; also: % is scaled to controls: 0 for no effect and ±100 for the full control effect; nearly all actives have a fitted effect of over 50% in size); conditions: ATP luminescence (CellTiter-Glo), 18 h; max response: stronger effect = lower value
# Method in brief: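 Readout is luciferase-coupled ATP content (CellTiter-Glo luminescence, 30 min room temperature) as a measure of metabolically competent cells. Parental HEK293 cells were plated 5 h or more before compound addition, then treated 18 h at 37 C.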
# [19] = qHTS assay for cell viability of the p53RE-bla HCT-116 cell line (AID 743292; active = well fitted curve in the direction sought with a large enough effect; an effect the other way counts as inactive or inconclusive; also: % is scaled to controls: 0 for no effect and ±100 for the full control effect; nearly all actives have a fitted effect of over 55% in size)
# Method in brief: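 Quantitative high-throughput format: compounds in DMSO were pinned onto p53RE-bla HCT-116 cells (4,000/well) and incubated 16 h at 37 C. Total intracellular ATP, read by CellTiter-Glo luminescence, reflects viable cell number.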
# [20] = Cell Proliferation Assay Versus the ED40515 IL2 Independent ATL cell lines (AID 1053194; calls by dose curve); conditions: ED40515 IL2-independent ATL cells
# Method in brief: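 CellTiter-Glo luminescence, read after 15 min at RT, gave viability of IL-2-free ED40515 cells (1000/well, RPMI plus 5% FBS) following 48 h drug exposure at 37C. Control wells held DMSO or 9.2 uM bortezomib.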
# T1 sequence (P35557 whole entry, looked up): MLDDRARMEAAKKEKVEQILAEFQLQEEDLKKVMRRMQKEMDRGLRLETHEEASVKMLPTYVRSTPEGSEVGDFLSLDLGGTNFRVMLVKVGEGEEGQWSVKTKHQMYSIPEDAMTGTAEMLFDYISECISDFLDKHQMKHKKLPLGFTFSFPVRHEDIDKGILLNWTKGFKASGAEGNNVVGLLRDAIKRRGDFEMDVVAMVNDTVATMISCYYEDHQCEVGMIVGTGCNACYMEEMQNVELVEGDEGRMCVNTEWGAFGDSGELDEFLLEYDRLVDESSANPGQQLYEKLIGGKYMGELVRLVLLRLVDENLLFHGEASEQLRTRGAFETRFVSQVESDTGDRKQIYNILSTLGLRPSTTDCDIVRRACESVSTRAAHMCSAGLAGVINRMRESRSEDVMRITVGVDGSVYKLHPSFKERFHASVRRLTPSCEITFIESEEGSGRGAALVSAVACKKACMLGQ
# T1 sequence (Q14397 whole entry, looked up): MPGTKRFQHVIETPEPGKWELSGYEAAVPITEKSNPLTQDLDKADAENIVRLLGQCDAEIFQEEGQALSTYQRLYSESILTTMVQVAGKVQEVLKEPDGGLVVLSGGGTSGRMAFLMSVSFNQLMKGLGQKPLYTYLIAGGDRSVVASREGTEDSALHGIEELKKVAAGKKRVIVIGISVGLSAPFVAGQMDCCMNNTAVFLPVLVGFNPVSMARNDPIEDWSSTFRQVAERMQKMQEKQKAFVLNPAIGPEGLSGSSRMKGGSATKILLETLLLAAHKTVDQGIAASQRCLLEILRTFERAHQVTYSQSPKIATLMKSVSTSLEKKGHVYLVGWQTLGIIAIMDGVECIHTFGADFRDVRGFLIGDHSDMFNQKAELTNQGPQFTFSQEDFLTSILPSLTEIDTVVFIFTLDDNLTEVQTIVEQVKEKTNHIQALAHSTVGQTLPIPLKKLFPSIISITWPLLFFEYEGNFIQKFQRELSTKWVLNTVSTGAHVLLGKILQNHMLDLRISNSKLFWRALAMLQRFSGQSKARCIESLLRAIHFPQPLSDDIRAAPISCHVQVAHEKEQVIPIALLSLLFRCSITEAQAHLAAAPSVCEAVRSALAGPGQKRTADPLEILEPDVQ
smiles,measurement,setting,value
Cc1cc(C=c2sc3nc4ccccc4n3c2=O)c(C)n1-c1ccccc1,max response,[1],11.9% (inactive)
same,remaining parasite growth % (stronger effect = lower value),[2],37.9%
same,"activity, percent of control",[3],101%
same,"remaining proliferation (% of control), lower = more inhibition",[4],116%
same,"parasite growth, % of DMSO control",[5],84.9%
same,"parasite growth remaining, % of DMSO control (lower = more inhibition)",[6],93.2%
same,"parasite growth, % of control (lower = inhibition)",[7],73%
same,"growth, % of control",[8],424%
same,Potency,[9],6.62 µM (active)
NC(N)=NC(=O)c1nc(Cl)c(N)nc1N,Potency,[10],inactive
same,outcome,[11],inactive
same,outcome,[12],inactive
same,outcome,[13],inactive
same,max response,[14],-15% (inactive)
same,outcome,[15],inactive
same,outcome,[16],inactive
same,outcome,[17],inactive
same,max response,[18],-10.2% (inactive)
same,Potency,[19],inactive
Cc1cc(Nc2nc(N[C@@H](C)c3ncc(F)cn3)ncc2Cl)n[nH]1,max response,[1],8.89% (inactive)
same,"activity, percent of control",[3],100%
same,"remaining proliferation (% of control), lower = more inhibition",[4],101%
same,"parasite growth, % of control (lower = inhibition)",[7],21.5%
same,"growth, % of control",[8],10.9%
same,Potency,[20],14.8 µM (active)
COc1c(Cl)cc2c([nH]c3cnccc32)c1NC(=O)c1cccnc1C,max response,[1],20.9% (inactive)
same,remaining parasite growth % (stronger effect = lower value),[2],107%
same,"activity, percent of control",[3],108%
same,"remaining proliferation (% of control), lower = more inhibition",[4],86.1%
same,"parasite growth, % of DMSO control",[5],19.9%
same,"parasite growth, % of control (lower = inhibition)",[7],25.5%
same,"growth, % of control",[8],4.33%
same,Potency,[9],33.2 µM (active)
NC(=O)c1ccc(-c2nc(-c3ccc4c(c3)OCCO4)c(-c3ccccn3)[nH]2)cc1,remaining parasite growth % (stronger effect = lower value),[2],15.5%
same,"activity, percent of control",[3],4.9%
same,"remaining proliferation (% of control), lower = more inhibition",[4],13.2%
same,"parasite growth, % of control (lower = inhibition)",[7],18.6%
same,"growth, % of control",[8],12.9%
same,Potency,[20],20.9 µM (active)
Cc1ccnc(NS(=O)(=O)c2ccc(NC(=O)Nc3ccc(S(=O)(=O)Nc4nccc(C)n4)cc3)cc2)n1,max response,[1],-10.8% (inactive)
same,"activity, percent of control",[3],27.4%
same,"remaining proliferation (% of control), lower = more inhibition",[4],3.95%
same,"parasite growth, % of DMSO control",[5],15.7%
same,"parasite growth, % of control (lower = inhibition)",[7],26.2%
same,"growth, % of control",[8],9.87%
same,Potency,[9],23.5 µM (active)
CCCc1nc2c(C)cc(-c3nc4ccccc4n3C)cc2n1Cc1ccc(-c2ccccc2C(=O)O)cc1,"activity, percent of control",[3],94%
same,"remaining proliferation (% of control), lower = more inhibition",[4],66.6%
same,"parasite growth, % of DMSO control",[5],6.42%
same,"parasite growth remaining, % of DMSO control (lower = more inhibition)",[6],16.2%
same,"parasite growth, % of control (lower = inhibition)",[7],21.8%
same,"growth, % of control",[8],7.75%
same,Potency,[20],37.2 µM (active)
COc1cc2nccc(Oc3ccc(NC(=O)NC4CC4)c(Cl)c3)c2cc1C(N)=O,max response,[1],-10.8% (inactive)
same,remaining parasite growth % (stronger effect = lower value),[2],63.1%
same,"activity, percent of control",[3],67.5%
same,"remaining proliferation (% of control), lower = more inhibition",[4],30.9%
same,"parasite growth remaining, % of DMSO control (lower = more inhibition)",[6],70.8%
same,"parasite growth, % of control (lower = inhibition)",[7],30.6%
same,"growth, % of control",[8],19.2%
same,Potency,[9],20.9 µM (active)
CN(C)c1ccc(C2Nc3ccc4ccccc4c3C3=C2C(=O)CC(C)(C)C3)cc1Br (centres undefined),max response,[1],-26.5% (inactive)
same,remaining parasite growth % (stronger effect = lower value),[2],2.48%
same,"activity, percent of control",[3],6.15%
same,"remaining proliferation (% of control), lower = more inhibition",[4],1.79%
same,"parasite growth, % of DMSO control",[5],28.5%
same,"parasite growth remaining, % of DMSO control (lower = more inhibition)",[6],15%
same,"parasite growth, % of control (lower = inhibition)",[7],33.7%
same,"growth, % of control",[8],78%
same,Potency,[9],14.8 µM (active)
CNC[C@H](O)c1cccc(O)c1,Potency,[10],inactive
same,outcome,[11],inactive
same,outcome,[12],inactive
same,max response,[14],-6.42% (inactive)
same,outcome,[15],inactive
same,outcome,[16],inactive
same,outcome,[17],inactive
same,max response,[1],-1.17% (inactive) and 7.6% (inactive)
same,max response,[18],-12.3% (inactive)
same,Potency,[19],inactive
same,"parasite growth, % of DMSO control",[5],102%
same,"parasite growth remaining, % of DMSO control (lower = more inhibition)",[6],98.1%
same,"parasite growth, % of control (lower = inhibition)",[7],94.6%
same,"growth, % of control",[8],92.6%
